Assay results published in the supplement of paper PMC10849652.
Of roughly 8,800 targets only a part is listed; those with a hit were picked by preference. About 0.5% of all pairs of compound and target were hits.

Assays:
Test in all cases: log2 fold change, soluble protein after heating vs DMSO (PISA); higher = thermal stabilisation; K562 lysate, 10 uM; active = over 0.2 and 3.5 SD of the protein, either way, in both replicates (recomputed)
lapatinib = compound: CS(=O)(=O)CCNCc1ccc(-c2ccc3ncnc(Nc4ccc(OCc5cccc(F)c5)c(Cl)c4)c3c2)o1 [lapatinib]
Method in brief: (§1)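 Thermal stability, expressed as log-two fold change relative to solvent controls, is given from duplicates. Crude K562 extract in PBS pH 7.4 with 1 mM MgCl2, at 1 mg/mL protein, was treated with 10 μM compound for 30 min and heated in aliquots for 3 min across 48°C-58°C. After pooling, adjustment to 0.5% NP-40 at 4°C and centrifugation at 21,000xg for 90 min, supernatant protein was measured by TMTpro 16plex LC-MS/MS with channel sums equalised.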

pictilisib = compound: CS(=O)(=O)N1CCN(Cc2cc3nc(-c4cccc5[nH]ncc45)nc(N4CCOCC4)c3s2)CC1 [pictilisib]
Method in brief: as §1

crizotinib = compound: C[C@@H](Oc1cc(-c2cnn(C3CCNCC3)c2)cnc1N)c1c(Cl)ccc(F)c1Cl [crizotinib]
Method in brief: as §1

[1] = compound: C[C@H](C1=CC=C(C=C1)C(=O)NC2=C3C=CNC3=NC=C2)N
Method in brief: as §1

duvelisib = compound: C[C@H](Nc1ncnc2nc[nH]c12)c1cc2cccc(Cl)c2c(=O)n1-c1ccccc1 [duvelisib]
Method in brief: as §1

gandotinib = compound: Cc1cc(Nc2cc(CN3CCOCC3)c3nc(C)c(Cc4ccc(Cl)cc4F)n3n2)n[nH]1 [gandotinib]
Method in brief: as §1

tozasertib = compound: Cc1cc(Nc2cc(N3CCN(C)CC3)nc(Sc3ccc(NC(=O)C4CC4)cc3)n2)n[nH]1 [tozasertib]
Method in brief: as §1

doramapimod = compound: Cc1ccc(-n2nc(C(C)(C)C)cc2NC(=O)Nc2ccc(OCCN3CCOCC3)c3ccccc23)cc1 [doramapimod]
Method in brief: as §1

bafetinib = compound: Cc1ccc(NC(=O)c2ccc(CN3CC[C@H](N(C)C)C3)c(C(F)(F)F)c2)cc1Nc1nccc(-c2cncnc2)n1 [bafetinib]
Method in brief: as §1

[2] = compound: Cc1cccc(CC(=O)N2CCc3c2ccc(-c2cn(C)c4ncnc(N)c24)c3F)n1
Method in brief: as §1

nilotinib = compound: Cc1cn(-c2cc(NC(=O)c3ccc(C)c(Nc4nccc(-c5cccnc5)n4)c3)cc(C(F)(F)F)c2)cn1 [nilotinib]
Method in brief: as §1

[3] = compound: Cc1nc(Nc2n[nH]c3c2CN(C(=O)N[C@H](CN(C)C)c2ccccc2)C3(C)C)c2sccc2n1
Method in brief: as §1

dasatinib = compound: Cc1nc(Nc2ncc(C(=O)Nc3c(C)cccc3Cl)s2)cc(N2CCN(CCO)CC2)n1 [dasatinib]
Method in brief: as §1

[4] = compound: Cc1ncc(-c2ccnc(Nc3ccc(S(C)(=O)=O)cc3)n2)n1C(C)C
Method in brief: as §1

[5] = compound: Cn1cc(-c2ccc3c(c2)CCN3C(=O)Cc2cccc(C(F)(F)F)c2)c2c(N)ncnc21
Method in brief: as §1

quisinostat = compound: Cn1cc(CNCC2CCN(c3ncc(C(=O)NO)cn3)CC2)c2ccccc21 [quisinostat]
Method in brief: as §1

tipifarnib = compound: Cn1cncc1[C@@](N)(c1ccc(Cl)cc1)c1ccc2c(c1)c(-c1cccc(Cl)c1)cc(=O)n2C [tipifarnib]
Method in brief: as §1

[6] = compound: NC(=O)Nc1cc(-c2cccc(F)c2)sc1C(=O)N[C@H]1CCCNC1
Method in brief: as §1

[7] = compound: NC(=O)c1cnc(N[C@@H]2CCCC[C@@H]2N)nc1Nc1cccc(-n2nccn2)c1
Method in brief: as §1

[8] = compound: NC1(c2ccc(-c3nc4ccn5c(=O)[nH]nc5c4cc3-c3ccccc3)cc2)CCC1
Method in brief: as §1

Measured: log2 fold change

ACTG1 (UniProt I3L4N8)
inactive: lapatinib -0.072 | pictilisib -0.209 | crizotinib -0.066 | [1] -0.039 | duvelisib 0.13 | gandotinib -0.159 | tozasertib 0.083 | doramapimod -0.065 | bafetinib -0.183 | [2] -0.096 | nilotinib -0.068 | [3] 0.104 | dasatinib 0.055 | [4] -0.045 | [5] -0.171 | quisinostat 0.032 | tipifarnib 0.11 | [6] -0.053 | [7] -0.033 | [8] -0.114

AARS2 (UniProt Q5JTZ9)
Chain of UniProt Q5JTZ9 (Q5JTZ9 whole entry, looked up): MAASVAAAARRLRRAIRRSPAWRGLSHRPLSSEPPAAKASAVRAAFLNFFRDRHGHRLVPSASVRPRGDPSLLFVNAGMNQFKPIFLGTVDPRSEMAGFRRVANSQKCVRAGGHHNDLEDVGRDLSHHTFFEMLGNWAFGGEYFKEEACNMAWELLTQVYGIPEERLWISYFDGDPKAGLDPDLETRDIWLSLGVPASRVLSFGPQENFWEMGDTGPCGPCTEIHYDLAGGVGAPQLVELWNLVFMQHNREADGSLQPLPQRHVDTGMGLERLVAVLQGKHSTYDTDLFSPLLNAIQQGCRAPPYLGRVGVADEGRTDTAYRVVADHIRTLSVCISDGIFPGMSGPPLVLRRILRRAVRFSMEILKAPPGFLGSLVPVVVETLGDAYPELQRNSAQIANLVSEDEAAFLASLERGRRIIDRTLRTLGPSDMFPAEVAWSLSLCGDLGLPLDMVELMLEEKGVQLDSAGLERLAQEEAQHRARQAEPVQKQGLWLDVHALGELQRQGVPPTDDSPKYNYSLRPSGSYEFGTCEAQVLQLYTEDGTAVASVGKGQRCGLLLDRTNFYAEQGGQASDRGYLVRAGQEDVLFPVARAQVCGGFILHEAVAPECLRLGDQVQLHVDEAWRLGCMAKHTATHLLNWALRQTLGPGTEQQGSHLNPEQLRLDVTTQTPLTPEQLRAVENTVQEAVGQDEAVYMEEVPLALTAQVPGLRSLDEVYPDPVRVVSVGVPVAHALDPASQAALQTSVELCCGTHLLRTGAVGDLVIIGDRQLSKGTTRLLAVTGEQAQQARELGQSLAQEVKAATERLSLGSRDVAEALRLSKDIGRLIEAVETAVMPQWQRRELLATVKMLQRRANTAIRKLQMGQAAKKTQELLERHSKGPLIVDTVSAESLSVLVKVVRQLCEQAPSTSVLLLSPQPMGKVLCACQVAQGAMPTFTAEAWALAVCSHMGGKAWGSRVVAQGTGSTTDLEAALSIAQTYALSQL
inactive: lapatinib 0.007 | pictilisib 0.01 | crizotinib -0.046 | [1] 0.072 | duvelisib 0.012 | gandotinib -0.121 | tozasertib 0.039 | doramapimod 0.034 | bafetinib -0.041 | [2] 0.019 | nilotinib -0.046 | [3] 0.021 | dasatinib -0.018 | [4] -0.013 | [5] 0.062 | quisinostat -0.046 | tipifarnib 0.023 | [6] 0.053 | [7] 0.016 | [8] -0.05

AGPS (UniProt O00116)
Chain of UniProt O00116 (O00116 whole entry, looked up): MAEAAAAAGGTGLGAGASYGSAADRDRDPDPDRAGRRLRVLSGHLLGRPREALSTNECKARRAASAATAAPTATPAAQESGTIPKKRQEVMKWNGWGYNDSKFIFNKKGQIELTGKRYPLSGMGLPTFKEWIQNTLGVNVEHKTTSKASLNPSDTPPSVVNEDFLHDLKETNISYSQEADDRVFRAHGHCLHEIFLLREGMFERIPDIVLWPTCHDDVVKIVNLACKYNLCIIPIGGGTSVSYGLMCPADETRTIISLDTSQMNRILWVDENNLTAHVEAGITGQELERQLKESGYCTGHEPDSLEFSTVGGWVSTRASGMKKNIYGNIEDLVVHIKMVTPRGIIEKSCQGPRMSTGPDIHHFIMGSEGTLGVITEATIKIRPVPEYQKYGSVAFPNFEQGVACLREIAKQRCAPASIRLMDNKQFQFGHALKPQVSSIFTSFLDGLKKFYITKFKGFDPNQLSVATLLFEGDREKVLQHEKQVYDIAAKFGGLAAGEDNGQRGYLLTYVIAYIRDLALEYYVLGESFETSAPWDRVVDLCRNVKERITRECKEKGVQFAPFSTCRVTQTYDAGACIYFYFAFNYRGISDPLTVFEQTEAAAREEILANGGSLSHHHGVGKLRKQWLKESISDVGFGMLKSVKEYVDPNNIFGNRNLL
inactive: lapatinib -0.017 | pictilisib -0.049 | crizotinib -0.02 | [1] -0.033 | duvelisib -0.011 | gandotinib 0.019 | tozasertib 0.015 | doramapimod 0.025 | bafetinib 0.002 | [2] 0.083 | nilotinib -0.014 | [3] -0.021 | dasatinib -0.033 | [4] 0.05 | [5] 0.008 | quisinostat 0.064 | tipifarnib -0.015 | [6] 0.014 | [7] 0.004 | [8] 0.003

AP3D1 isoform 5 (UniProt O14617)
Chain of UniProt O14617 (O14617 whole entry, looked up): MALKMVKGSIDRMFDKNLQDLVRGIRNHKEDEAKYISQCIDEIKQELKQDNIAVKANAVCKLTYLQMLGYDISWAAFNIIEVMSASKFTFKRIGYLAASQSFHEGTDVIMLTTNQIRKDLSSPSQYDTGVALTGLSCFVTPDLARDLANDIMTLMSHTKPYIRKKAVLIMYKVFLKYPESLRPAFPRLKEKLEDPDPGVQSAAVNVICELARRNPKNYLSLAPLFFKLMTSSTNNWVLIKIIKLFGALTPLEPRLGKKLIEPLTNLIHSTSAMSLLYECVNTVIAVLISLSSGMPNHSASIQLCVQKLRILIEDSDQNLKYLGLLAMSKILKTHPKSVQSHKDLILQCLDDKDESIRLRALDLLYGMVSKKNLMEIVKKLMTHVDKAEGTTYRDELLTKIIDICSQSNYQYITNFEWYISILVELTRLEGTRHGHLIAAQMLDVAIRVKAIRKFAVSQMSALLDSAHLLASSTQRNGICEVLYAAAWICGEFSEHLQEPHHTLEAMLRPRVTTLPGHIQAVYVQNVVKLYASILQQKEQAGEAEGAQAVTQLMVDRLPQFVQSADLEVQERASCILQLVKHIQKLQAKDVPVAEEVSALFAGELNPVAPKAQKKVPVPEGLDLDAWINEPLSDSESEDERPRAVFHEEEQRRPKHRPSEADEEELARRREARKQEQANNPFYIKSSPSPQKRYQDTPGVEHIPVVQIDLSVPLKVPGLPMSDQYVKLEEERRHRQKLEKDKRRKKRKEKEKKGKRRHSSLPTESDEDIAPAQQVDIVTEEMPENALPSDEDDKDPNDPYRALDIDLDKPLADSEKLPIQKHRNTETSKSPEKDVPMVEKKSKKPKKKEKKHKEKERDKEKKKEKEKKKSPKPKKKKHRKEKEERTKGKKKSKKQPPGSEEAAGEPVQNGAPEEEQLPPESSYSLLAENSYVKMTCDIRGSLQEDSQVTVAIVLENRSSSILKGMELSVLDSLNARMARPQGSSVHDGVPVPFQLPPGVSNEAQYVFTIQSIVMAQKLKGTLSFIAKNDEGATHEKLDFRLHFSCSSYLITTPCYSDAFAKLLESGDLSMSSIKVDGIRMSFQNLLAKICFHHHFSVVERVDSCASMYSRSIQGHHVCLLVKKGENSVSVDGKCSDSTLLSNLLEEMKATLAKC
inactive: lapatinib 0.008 | pictilisib 0.01 | crizotinib -0.02 | [1] -0.061 | duvelisib 0.023 | gandotinib 0.05 | tozasertib 0.019 | doramapimod 0.059 | bafetinib -0.042 | [2] 0.081 | nilotinib -0.001 | [3] 0.018 | dasatinib -0.043 | [4] 0.002 | [5] 0.003 | quisinostat -0.002 | tipifarnib -0.002 | [6] 0.016 | [7] -0.007 | [8] 0.03

AMD1 (UniProt P17707)
Chain of UniProt P17707 (P17707 whole entry, looked up): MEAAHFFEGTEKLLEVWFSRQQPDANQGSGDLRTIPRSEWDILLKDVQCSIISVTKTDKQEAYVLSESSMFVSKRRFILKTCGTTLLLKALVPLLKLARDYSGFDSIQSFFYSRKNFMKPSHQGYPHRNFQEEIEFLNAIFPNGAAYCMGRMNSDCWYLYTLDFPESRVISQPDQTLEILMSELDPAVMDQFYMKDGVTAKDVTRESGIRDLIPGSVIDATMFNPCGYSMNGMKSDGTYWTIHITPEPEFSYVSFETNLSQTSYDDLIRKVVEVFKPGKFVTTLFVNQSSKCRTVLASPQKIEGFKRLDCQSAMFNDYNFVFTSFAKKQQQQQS
inactive: lapatinib -0.125 | pictilisib 0.056 | crizotinib 0.035 | [1] -0.099 | duvelisib 0.12 | gandotinib 0.107 | tozasertib 0.05 | doramapimod 0.316 | bafetinib -0.07 | [2] 0.048 | nilotinib -0.05 | [3] -0.04 | dasatinib -0.031 | [4] -0.001 | [5] 0.055 | quisinostat -0.145 | tipifarnib -0.005 | [6] 0.151 | [7] 0.229 | [8] -0.022

ACAA1 (UniProt P09110)
Chain of UniProt P09110 (P09110 whole entry, looked up): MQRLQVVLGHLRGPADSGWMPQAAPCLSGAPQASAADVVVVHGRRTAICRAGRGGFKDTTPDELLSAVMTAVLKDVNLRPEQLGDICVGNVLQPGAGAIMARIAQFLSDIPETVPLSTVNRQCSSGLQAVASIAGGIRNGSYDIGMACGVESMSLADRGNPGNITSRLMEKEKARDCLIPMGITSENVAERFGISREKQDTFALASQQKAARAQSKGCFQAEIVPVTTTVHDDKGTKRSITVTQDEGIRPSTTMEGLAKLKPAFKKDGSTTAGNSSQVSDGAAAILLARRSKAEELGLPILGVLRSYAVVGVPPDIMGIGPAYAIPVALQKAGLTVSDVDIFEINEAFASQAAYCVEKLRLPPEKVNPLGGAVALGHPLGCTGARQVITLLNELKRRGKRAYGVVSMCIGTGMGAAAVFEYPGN
inactive: lapatinib 0.017 | pictilisib -0.005 | crizotinib 0.014 | [1] -0.015 | duvelisib -0.014 | gandotinib 0.056 | tozasertib -0.043 | doramapimod -0.001 | bafetinib 0.045 | [2] -0.011 | nilotinib 0.035 | [3] -0.019 | dasatinib 0.014 | [4] -0.007 | [5] -0.027 | quisinostat -0.026 | tipifarnib 0.011 | [6] -0.001 | [7] -0.016 | [8] 0.009

AP1G2 (UniProt O75843)
Chain of UniProt O75843 (O75843 whole entry, looked up): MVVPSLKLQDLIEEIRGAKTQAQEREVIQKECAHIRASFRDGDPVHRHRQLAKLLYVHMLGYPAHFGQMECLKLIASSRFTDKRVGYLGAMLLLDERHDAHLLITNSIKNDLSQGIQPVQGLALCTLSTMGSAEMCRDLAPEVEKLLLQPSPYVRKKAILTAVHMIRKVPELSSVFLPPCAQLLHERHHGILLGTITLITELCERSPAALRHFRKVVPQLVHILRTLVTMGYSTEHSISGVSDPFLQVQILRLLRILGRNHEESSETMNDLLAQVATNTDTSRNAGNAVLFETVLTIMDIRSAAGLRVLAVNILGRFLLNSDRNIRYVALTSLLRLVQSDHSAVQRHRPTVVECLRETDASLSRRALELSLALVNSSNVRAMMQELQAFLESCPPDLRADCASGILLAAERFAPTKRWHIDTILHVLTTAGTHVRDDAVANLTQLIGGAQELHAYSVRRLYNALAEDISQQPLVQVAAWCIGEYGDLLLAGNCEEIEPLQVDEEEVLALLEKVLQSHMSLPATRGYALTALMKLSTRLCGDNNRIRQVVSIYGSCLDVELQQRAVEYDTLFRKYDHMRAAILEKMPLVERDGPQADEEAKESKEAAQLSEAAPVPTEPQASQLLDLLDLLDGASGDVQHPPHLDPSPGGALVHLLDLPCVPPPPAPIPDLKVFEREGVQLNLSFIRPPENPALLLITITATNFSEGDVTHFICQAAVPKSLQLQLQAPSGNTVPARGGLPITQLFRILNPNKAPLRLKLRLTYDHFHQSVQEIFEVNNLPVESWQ
inactive: lapatinib 0.068 | pictilisib -0.008 | crizotinib -0.095 | [1] -0.049 | duvelisib -0.02 | gandotinib 0 | tozasertib -0.02 | doramapimod -0.004 | bafetinib 0.026 | [2] 0.039 | nilotinib -0.013 | [3] -0.046 | dasatinib -0.081 | [4] -0.019 | [5] 0.048 | quisinostat -0.006 | tipifarnib 0.063 | [6] 0.005 | [7] -0.012 | [8] -0.125
